The results in this text go back to PubChem BioAssay AID1345085 (National Center for Advancing Translational Sciences (NCATS), 2018).

Records with an inconclusive call do not appear. Activity calls are given as the source filed them. The call rests on the fitted dose curve; in most records, active means well fitted cell-killing curve with a large enough effect; inconclusive means small, poorly fitted or top-dose-only effect, or effect the other way; inactive means no such curve, though single readings can be large or run the other way.
On the % scale 0 is the no-effect control and ±100 the full control effect; potency means the concentration at half of the fitted maximal effect.

The test system of this test is JEG-3. Nature of the test: Confirmatory qHTS for gynecologic anti-cancer compounds from libraries of approved drugs and bioactive compounds. Further: nearly all actives have a fitted effect of over 55% in size. The note with it: gynecologic cancer cell panel viability, ATPlite luminescence, 48 h; series mostly up to 57.6 µM; activity change, negative = viability loss: at the top concentration. A digest of the protocol: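 ATPlite luminescence read-out of cell viability; IC50 from 11-point 1:3 titrations, 57.5 uM to 0.977 nM, 48 h compound exposure at 37 C, 5% CO2. Cells seeded at 1,000/well 16 h before dosing.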
(qHTS replaces the single test concentration by a dilution series.)
In the case of `CCCCc1oc2ccc(NS(C)(=O)=O)cc2c1C(=O)c1ccc(OCCCN(CCCC)CCCC)cc1`, the Potency is 27.3 µM (active). As to `COC(=O)c1ccc2c(C(=Nc3ccc(N(C)C(=O)CN4CCN(C)CC4)cc3)c3ccccc3)c(O)[nH]c2c1`, the “activity change, negative = viability loss” value is 10.5% (inactive). `Nc1ncnc2c1ncn2[C@@H]1O[C@H](CO)C[C@H]1O`: the “activity change, negative = viability loss” value is 23.9% (inactive). In the case of `CCCC(=O)O[C@]1(C(=O)CCl)[C@@H](C)C[C@H]2[C@@H]3CCC4=CC(=O)C=C[C@]4(C)[C@@]3(F)C(=O)C[C@@]21C`, the Potency is 10.9 µM (active). Consider `NC(=O)c1cccc2cn(-c3ccc([C@@H]4CCCNC4)cc3)nc12`, for which the “activity change, negative = viability loss” value is -6.66% (inactive). In the case of `CCS(=O)(=O)N1CCN(c2ccc(Nc3ncc(C(N)=O)c(NC4CC4)n3)cc2)CC1`, the Potency is 9.68 µM (active). In the case of `CNc1nc(Nc2ccc(C(=O)N3CCOCC3)cc2OC)ncc1Cl`, the “activity change, negative = viability loss” value is 0.899% (inactive). In the case of `Cc1ccc(C(N)=O)cc1Nc1nccc(-c2cn(C(C)C)c3cnccc23)n1`, the Potency was 7.69 µM (active). Same read-out and setting: the figure for `Cc1cc(Nc2nc(N[C@@H](C)c3ccc(F)cc3)c(C#N)cc2F)n[nH]1` is 19.3 µM (active). For the compound `CN(C)C(CCOc1cccc2ccccc12)c1ccccc1` (configuration not stated), the “activity change, negative = viability loss” value is -13.9% (inactive). On to `OC[C@H]1O[C@@H](n2cnc3c(=S)nc[nH]c32)[C@H](O)[C@@H]1O`, for which the Potency is 4.85 µM (active). On to `CC(=O)O[C@H]1C(=O)[C@@]2(C)[C@H]([C@H](OC(=O)c3ccccc3)[C@]3(O)C[C@H](OC(=O)[C@H](O)[C@@H](NC(=O)c4ccccc4)c4ccccc4)C(C)=C1C3(C)C)[C@]1(OC(C)=O)CO[C@@H]1C[C@@H]2O`, for which the Potency was 0.0259 µM (active). Take `COc1ccc(-c2ccc3c(N4CCOCC4C)nc(N4CCOCC4C)nc3n2)cc1CO` (configuration not stated): the “activity change, negative = viability loss” value was -1.03% (inactive). For the compound `CC(C)(C)C(=O)OCOP(=O)(COCCn1cnc2c(N)ncnc21)OCOC(=O)C(C)(C)C`, the Potency was 2.43 µM (active). On the same count and under the same terms, the figure for `Nc1ccccc1NC(=O)c1ccc(CNC(=O)OCc2cccnc2)cc1` is 3.85 µM (active); for `CC[C@@]1(O)C(=O)OCc2c1cc1n(c2=O)Cc2c-1nc1ccccc1c2/C=N/OC(C)(C)C` it is 0.0217 µM (active). For the compound `CN[C@@H](C)C(=O)N[C@H]1CN(C(=O)CC(C)C)CC[C@H]2CC[C@@H](C(=O)NC(c3ccccc3)c3ccccc3)N2C1=O`, the “activity change, negative = viability loss” value was 14.6% (inactive). Consider `Fc1cc(-c2cccc3ncc(-c4cnn(C5CCNCC5)c4)nc23)cc(F)c1CN1CCOCC1`, for which the Potency is 30.6 µM (active). For `NC(=O)Nc1cc(-c2cccc(F)c2)sc1C(=O)NC1CCCNC1` (configuration not stated), the Potency is 1.22 µM (active). As for `Nc1nccc(Oc2ccc(NC(=O)c3c[nH]cc(-c4ccc(F)cc4)c3=O)cc2F)c1Cl`, the Potency is 4.32 µM (active). On to `Oc1cn2c(n1)Nc1ccc(Cl)c(Cl)c1C2`, for which the “activity change, negative = viability loss” value is 10.8% [at 19.5 µM] (inactive).

Consider `CN(C)C/C=C/C(=O)Nc1cc2c(Nc3ccc(F)c(Cl)c3)ncnc2cc1OC1CCOC1` (configuration not stated), for which the Potency is 19.3 µM (active). On the same count and under the same terms, the figure for `CC(C)Oc1ccc2c(=O)c(-c3ccccc3)coc2c1` is 24.3 µM (active). Take `CN(C)CC/C=C1\c2ccccc2COc2ccccc21`: the “activity change, negative = viability loss” value is -6.65% (inactive). For the compound `FC(F)(F)c1ccc(/C=C/c2nc(COc3ccc(CCCCn4ccnn4)cc3)co2)cc1`, the Potency was 0.0172 µM (active). For `Cc1cnc(Nc2ccc(CN3CCOCC3)cc2)nc1Nc1cccc(S(=O)(=O)NC(C)(C)C)c1`, the Potency was 9.68 µM (active).

`Cc1nc(Nc2n[nH]c3c2CN(C(=O)NC(CN(C)C)c2ccccc2)C3(C)C)c2sccc2n1` (configuration not stated): the Potency is 0.544 µM (active). For the compound `COc1cc2c(cc1-c1c(C)noc1C)ncc1[nH]c(=O)n(C(C)c3ccccn3)c12` (configuration not stated), the Potency was 3.06 µM (active). As for `CCc1c2c(nc3ccc(O)cc13)-c1cc3c(c(=O)n1C2)COC(=O)[C@]3(O)CC`, the Potency is 0.122 µM (active).

As for `Cc1nc2ccc(CN(C)c3ccc(C(=O)NC(CCC(=O)O)C(=O)O)s3)cc2c(=O)[nH]1` (configuration not stated), the “activity change, negative = viability loss” value is -13.6% (inactive). Same read-out and setting: the figure for `CCc1nc(C(N)=O)c(Nc2ccc(N3CCC(N4CCN(C)CC4)CC3)c(OC)c2)nc1NC1CCOCC1` is -15.7% [at 45.6 µM] (inactive).

As for `CCCC(Nc1nc(-c2ccc(NC(=O)NCC)c(OC)c2)ncc1C)c1cccnc1` (configuration not stated), the Potency is 0.153 µM (active).
